Reference: PubChem BioAssay (NCATS)
Inconclusive results are not listed. Entries that show only a call come without a potency. Calls of active or inactive are those of the source. Unless noted, calls follow the shape of the dose curve; as a rule, active = well fitted curve in the direction sought with a large enough effect; inconclusive = small, poorly fitted or top-dose-only effect, or another doubt; inactive = no such curve, though single readings can be large; an effect the other way counts as inactive or inconclusive.

Legend:
[1] = biological target: Glutaminase kidney isoform, mitochondrial (Homo sapiens) (UniProt O94925); assay: qHTS for Inhibitors of Glutaminase (GLS): LOPAC Validation (AID 624146); also: nearly all actives have a fitted effect of over 60% in size; also: potency is read from the fitted curve at half-maximal effect
Chain of Glutaminase kidney isoform, mitochondrial (Homo sapiens) (O94925 whole entry, looked up, canonical isoform): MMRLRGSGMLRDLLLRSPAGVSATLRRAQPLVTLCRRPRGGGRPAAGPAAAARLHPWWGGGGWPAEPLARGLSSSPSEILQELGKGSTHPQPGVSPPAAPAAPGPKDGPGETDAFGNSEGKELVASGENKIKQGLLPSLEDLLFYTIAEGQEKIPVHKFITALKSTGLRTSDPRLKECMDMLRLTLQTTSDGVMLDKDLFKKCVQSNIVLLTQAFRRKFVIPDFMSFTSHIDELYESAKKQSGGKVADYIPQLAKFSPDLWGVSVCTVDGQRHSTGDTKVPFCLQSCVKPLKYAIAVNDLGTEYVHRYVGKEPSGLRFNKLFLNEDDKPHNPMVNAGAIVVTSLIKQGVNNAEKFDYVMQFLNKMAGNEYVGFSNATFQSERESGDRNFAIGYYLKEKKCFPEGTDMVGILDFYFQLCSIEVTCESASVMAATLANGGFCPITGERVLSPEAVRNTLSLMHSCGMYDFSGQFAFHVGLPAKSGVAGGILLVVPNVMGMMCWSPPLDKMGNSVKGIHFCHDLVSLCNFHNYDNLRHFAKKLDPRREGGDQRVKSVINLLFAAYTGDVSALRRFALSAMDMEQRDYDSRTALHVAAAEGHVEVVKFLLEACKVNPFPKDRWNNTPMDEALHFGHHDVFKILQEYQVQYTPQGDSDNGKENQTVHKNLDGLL
Outline: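 Enzyme dispensed in phosphate buffer (45 mM, pH 8.2, 0.02% Tween-20), compounds pinned in, then 1 mM L-glutamine solution and the glutamate oxidase–HRP–Amplex Red mix added; fluorescence read immediately and again after 30 min at room temperature.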

[2] = qHTS of Trypanosoma Brucei Inhibitors: LOPAC Validation (AID 624147); also: potency is read from the fitted curve at half-maximal effect
Outline: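 Readout: single end-point luminescence (Kinase-Glo Plus, 10 min). Reaction conditions were TbPYK/substrate plus 130 uM ADP, 45 min at RT, pH 7.2 TEA buffer. No-enzyme wells served as controls, and data were normalized before concentration-response fitting.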

[3] = biological target: Glucagon-like peptide 1 receptor (Homo sapiens) (UniProt P43220); assay: qHTS of GLP-1 Receptor Agonists: LOPAC Validation (AID 624148);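 also: luminescence from a luciferase reporter switched on by cAMP; higher luminescence signal means agonism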
Chain of Glucagon-like peptide 1 receptor (Homo sapiens) (P43220 whole entry, looked up): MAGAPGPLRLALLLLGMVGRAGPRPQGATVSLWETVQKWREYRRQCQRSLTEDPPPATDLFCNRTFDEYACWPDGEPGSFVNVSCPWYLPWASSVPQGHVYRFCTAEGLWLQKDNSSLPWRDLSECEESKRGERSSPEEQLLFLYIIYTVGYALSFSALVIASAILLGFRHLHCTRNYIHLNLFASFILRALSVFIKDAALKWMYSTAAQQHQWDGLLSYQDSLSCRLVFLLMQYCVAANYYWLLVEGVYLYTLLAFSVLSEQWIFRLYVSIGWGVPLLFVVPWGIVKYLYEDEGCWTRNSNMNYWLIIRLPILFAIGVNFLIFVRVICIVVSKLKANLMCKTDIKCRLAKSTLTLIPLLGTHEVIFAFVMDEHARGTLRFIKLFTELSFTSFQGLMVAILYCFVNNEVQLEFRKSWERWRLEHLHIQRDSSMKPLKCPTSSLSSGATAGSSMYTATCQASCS
Outline: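 Agonism scored as increased luciferase luminescence driven by cAMP in HEK293 clones carrying GLP-1R. Cells settled 12 hours, received compound for 4-6 hr at 37 deg C, 5% CO2, and were read after 12 min detection reagent at RT.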

[4] = qHTS assay for small molecule agonists of the antioxidant response element (ARE) signaling pathway (AID 651741; active = well fitted activation curve with a large enough effect in the signal ratio; the % refers to the signal ratio; also: potency is read from the fitted curve at half-maximal effect)
Outline: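 Beta-lactamase reporter under ARE control in HepG2 cells, 2,000 per well, was induced by 16 h compound treatment at 37 C. Read-out was fluorescence from LiveBLAzer B/G FRET substrate after 2 h at room temperature.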

[5] = qHTS assay for small molecule activators of the p53 signaling pathway (AID 651743; active = well fitted activation curve with a large enough effect in the signal ratio, not every such curve was filed as active; the % refers to the signal ratio); details: HCT-116 p53RE-bla, beta-lactamase FRET ratio, 16 h; activation: stronger effect = higher value
Outline: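 After 16 hours compound treatment at 37 C, HCT-116 cells stably expressing p53RE-driven beta-lactamase were loaded with LiveBLAzer B/G FRET substrate for 2 hours at room temperature. Fluorescence intensity served as the p53 activation read-out.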

[6] = qHTS assay for small molecule activators of the nuclear factor-kappa B (NF-kB) signaling pathway (AID 651749; active = well fitted activation curve with a large enough effect in the signal ratio; the % refers to the signal ratio); details: NF-kB-bla ME-180 cells, beta-lactamase FRET ratio, 16 h; stronger effect = higher value
Outline: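 Activation measured after 16 hr compound treatment at 37C, 5% CO2, of 2,000 ME-180 cells/well stably expressing an NF-kB response element–driven beta-lactamase reporter, via FRET-disruption fluorescence.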

[7] = qHTS of Nrf2 Activators: LOPAC Validation (AID 624149)
Outline: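 Cells (AREc32_Fluc) are plated at 1000 per well in OPTI-MEM containing 5% FBS and left overnight. Compounds are pinned in and incubated 24 hr at 37 deg C, and firefly luciferase is detected with Steady-Glo.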

[8] = HTS Assay for Allosteric Antagonists of the Human D2 Dopamine Receptor: Hit Validation in HTRF (AID 624455);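 also: stable D1 dopamine receptor cell line scored for blocking the D1 response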
Outline: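 Inhibition of the D1-mediated response is measured by HTRF in cells that stably express the D1 dopamine receptor. Compounds reaching this step are hits from calcium-flux antagonism testing at EC80 dopamine in inducible Hek293 Trex D2 cells.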

[9] = Cytotoxicity counterscreen for NFkB agonists and antagonists (AID 624476);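 also: cells exposed to compound for 48 hours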
[10] = qHTS Assay for Identification of Small Molecule Antagonists for NFkB Signaling Pathway. (AID 624479; calls by dose curve;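 also: pathway stimulated with TNF alpha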)
[11] = Cell Proliferation Assay against the TMD8 Cell Line (AID 651645); details: TMD8 DLBCL cell line proliferation/viability; at 46.1 µM (top of the series) unless noted;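 also: cells exposed to compound for 48 h before reading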
Outline: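 500 TMD8 cells/well, RPMI + Glutamax, no phenol red, 5% FBS; cpd added immediately; 48 h, 37C, 5% CO2; CellTiter-Glo, luminescence. Controls: DMSO = 100%, bortezomib 9.2 uM final = 0%.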

[12] = Cell Proliferation Assay against the HBL1 Cell Line (AID 651646); details: HBL1 DLBCL cells; at 46.1 µM (top of the series) unless noted;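 also: cells exposed to compound for 48 h before reading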
Outline: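 CellTiter-Glo luminescence after 48 h compound exposure at 37C gives percent activity, with DMSO as 100% and 9.2 uM bortezomib final as 0%. Cells: 500 log-phase HBL1 per well, RPMI plus 5% FBS.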

[13] = Cell Proliferation Assay against the TMD8 Cell Line (Caspase readout at 16 hrs) (AID 651712)
Outline: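 Caspase-Glo luminescence measured apoptosis after a 16 h, 37 C compound exposure of TMD8 cells (500 cells/well, 5% FBS RPMI). DMSO set 0% and bortezomib at 9.2 uM final set 100% activity.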

[14] = Cell Proliferation Assay against the TMD8 Cell Line (Caspase readout at 8 hrs) (AID 651713)
Outline: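 Caspase 3/7 activation in ABC DLBCL TMD8 cells is measured by luminescence after an 8 h compound exposure at 37C. Relative light units are scaled between DMSO (0%) and 9.2 uM final bortezomib (100%).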

[15] = biological target: Peroxisome proliferator-activated receptor alpha (Homo sapiens) (UniProt Q07869); assay: qHTS assay for small molecule agonists of the peroxisome proliferator-activated receptor alpha (PPARalpha) signaling pathway (AID 651778); details: PathHunter PPARalpha complementation, chemiluminescence, 6 h; stronger effect = higher value
Chain of Peroxisome proliferator-activated receptor alpha (Homo sapiens) (Q07869 whole entry, looked up): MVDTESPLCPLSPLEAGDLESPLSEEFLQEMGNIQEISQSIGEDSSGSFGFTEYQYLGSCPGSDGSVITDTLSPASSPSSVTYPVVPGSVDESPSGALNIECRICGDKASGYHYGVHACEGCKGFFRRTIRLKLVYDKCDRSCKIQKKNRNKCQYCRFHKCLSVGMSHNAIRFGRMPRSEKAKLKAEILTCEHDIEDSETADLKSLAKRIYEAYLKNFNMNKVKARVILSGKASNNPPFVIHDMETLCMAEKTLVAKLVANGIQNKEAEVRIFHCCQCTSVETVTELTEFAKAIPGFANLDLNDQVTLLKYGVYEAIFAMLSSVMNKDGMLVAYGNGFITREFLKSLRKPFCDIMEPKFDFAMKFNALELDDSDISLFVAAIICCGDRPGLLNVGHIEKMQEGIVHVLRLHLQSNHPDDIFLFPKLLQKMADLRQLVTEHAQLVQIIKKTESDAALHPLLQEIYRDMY
Outline: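 Chemiluminescence from complemented enzyme reported PPARalpha activation in cells after 6 hr of compound treatment at 37 C. The detection reagent was incubated for 60 min at room temperature, and compounds were scored as agonists.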

[16] = qHTS assay for environmental chemicals that activate the Aryl hydrocarbon Receptor (AhR) signaling pathway (AID 651777); details: 1A2-DRE human hepatoma cells, luciferase, 24 h; activation: stronger effect = higher value; also: nearly all actives have a fitted effect of over 15% in size
Outline: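 Reporter gene assay: hepatoma cells with DRE/CYP1A2-luciferase, 24 hr compound incubation at 37 C, 5% CO2, luminescence after One-Glo (30 min, RT).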

SMILES: CCN(CC)C(=S)SSC(=S)N(CC)CC
- Potency [1]: 7.94 µM (active)
- Potency [2]: 9.53 µM (active)
- outcome [3]: inactive
- Potency [4]: inactive
- activation [5]: 4.22% (inactive)
- activation [6]: 0.724% (inactive)

SMILES: CCOC(=O)C(C)Oc1cccc2c(=O)n(CC(=O)Nc3ccc4c(c3)OCCO4)ccc12 (stereo not drawn)
- Potency [1]: inactive
- Potency [2]: inactive
- outcome [3]: inactive
- outcome [7]: inactive
- outcome [8]: inactive
- Potency [9]: inactive
- Potency [10]: inactive
- viability (% of control) [11]: 109%
- viability, percent of control [12]: 108%
- Potency [13]: inactive
- Potency [14]: inactive

SMILES: Nc1ccn([C@@H]2O[C@H](CO)[C@@H](O)C2O)c(=O)n1 (stereo partly drawn)
- Potency [1]: inactive
- Potency [2]: inactive
- outcome [3]: inactive
- outcome [7]: inactive
- outcome [8]: inactive

SMILES: Nc1nc(N)c(N=O)c(OCC2CCCCC2)n1
- Potency [1]: inactive
- Potency [2]: inactive
- outcome [3]: inactive
- outcome [7]: inactive
- outcome [8]: inactive

SMILES: O=C(c1ccccc1)c1ccc2n1CCC2C(=O)O (stereo not drawn)
- Potency [1]: inactive
- Potency [2]: inactive
- outcome [3]: inactive
- outcome [7]: inactive
- outcome [8]: inactive

SMILES: O=Nc1c(-c2c(O)[nH]c3cc(Br)ccc23)[nH]c2ccccc12
- Potency [2]: inactive
- outcome [3]: inactive
- outcome [7]: inactive
- outcome [8]: inactive

SMILES: O=c1ccc2ccc(O)c(O)c2o1
- Potency [2]: inactive
- outcome [3]: inactive
- outcome [7]: inactive
- outcome [8]: inactive

SMILES: Oc1ccc(-c2nc(-c3ccc(F)cc3)c(-c3ccncc3)[nH]2)cc1
- Potency [1]: inactive
- Potency [2]: inactive
- outcome [3]: inactive
- outcome [7]: inactive
- outcome [8]: inactive

SMILES: COc1cc2nc(N3CCN(C(=O)C4CCCO4)CC3)nc(N)c2cc1OC (stereo not drawn)
- Potency [1]: inactive
- Potency [2]: inactive
- outcome [3]: inactive
- outcome [7]: inactive
- outcome [8]: inactive

SMILES: CC(=O)O[C@H]1C(=O)[C@@]2(C)C([C@H](OC(=O)c3ccccc3)[C@]3(O)C[C@H](OC(=O)[C@H](O)[C@@H](NC(=O)c4ccccc4)c4ccccc4)C(C)=C1C3(C)C)[C@]1(OC(C)=O)CO[C@@H]1C[C@@H]2O (stereo partly drawn)
- Potency [1]: inactive
- Potency [2]: inactive
- outcome [3]: inactive
- outcome [7]: inactive
- outcome [8]: inactive

SMILES: COc1cc2c(cc1OC)C1CC(=O)C(CC(C)C)CN1CC2 (stereo not drawn)
- Potency [2]: inactive
- outcome [3]: inactive
- outcome [7]: inactive

SMILES: NCCCCNCCCN
- Potency [1]: inactive
- Potency [2]: inactive
- outcome [3]: inactive
- outcome [7]: inactive
- outcome [8]: inactive

SMILES: O=c1cc(N2CCOCC2)oc2c(-c3ccccc3)cccc12
- Potency [1]: inactive
- Potency [2]: inactive
- outcome [3]: inactive
- outcome [7]: inactive
- outcome [8]: inactive

SMILES: CC(=O)N1CCN(c2ccc(OC[C@H]3CO[C@](Cn4ccnc4)(c4ccc(Cl)cc4Cl)O3)cc2)CC1
- Potency [1]: inactive
- Potency [2]: inactive
- outcome [3]: inactive
- outcome [7]: inactive
- outcome [8]: inactive
- max response [15]: -0.168% (inactive)

SMILES: COc1ccc2cc([C@H](C)C(=O)O)ccc2c1
- Potency [1]: inactive
- Potency [2]: inactive
- outcome [3]: inactive
- outcome [7]: inactive

SMILES: OC(CN1CCN(c2cccc(Cl)c2)CC1)C(c1ccccc1)c1ccccc1 (stereo not drawn)
- Potency [1]: inactive
- Potency [2]: inactive
- outcome [3]: inactive
- outcome [7]: inactive
- outcome [8]: inactive

SMILES: Cc1c(OCC(F)(F)F)ccnc1CS(=O)c1nc2ccccc2[nH]1 (stereo not drawn)
- Potency [2]: inactive
- outcome [3]: inactive
- outcome [7]: inactive
- outcome [8]: inactive

SMILES: C[C@@H](N)C1CCC(C(=O)Nc2ccncc2)CC1 (stereo partly drawn)
- Potency [1]: inactive
- Potency [2]: inactive
- outcome [3]: inactive
- outcome [7]: inactive
- Potency [9]: inactive
- viability (% of control) [11]: 91.3%
- viability, percent of control [12]: 95.4%
- Potency [13]: inactive
- Potency [14]: inactive

SMILES: O=C(CCc1ccc(O)cc1)c1c(O)cc(O)cc1O
- Potency [2]: inactive
- outcome [3]: inactive
- outcome [7]: inactive
- outcome [8]: inactive

SMILES: CC1(C)C(=O)N(CCN2CCC(C(=O)c3ccc(F)cc3)CC2)c2ccccc21
- Potency [2]: inactive
- outcome [3]: inactive
- outcome [7]: inactive
- outcome [8]: inactive

SMILES: O=C1NC(=O)C(c2ccccc2[N+](=O)[O-])=C1Nc1ccc(O)c(Cl)c1
- Potency [1]: 10 µM (active)
- Potency [2]: inactive
- outcome [3]: inactive
- outcome [7]: inactive

SMILES: CNC[C@H](O)c1ccc(O)c(O)c1
- Potency [1]: inactive
- Potency [2]: inactive
- outcome [7]: inactive
- Potency [4]: 48.6 µM (active)
- activation [5]: 1.2% (inactive)
- activation [16]: -0.576% (inactive)
- max response [15]: -0.497% (inactive)

SMILES: O=C1c2ccccc2-c2n[nH]c3cccc1c23
- Potency [1]: inactive
- Potency [2]: inactive
- outcome [3]: inactive
- outcome [7]: inactive
- outcome [8]: inactive

SMILES: CC1(C)NC(=O)N(c2ccc([N+](=O)[O-])c(C(F)(F)F)c2)C1=O
- Potency [1]: inactive
- Potency [2]: inactive
- outcome [3]: inactive
- outcome [7]: inactive
- outcome [8]: inactive
- Potency [4]: 54.5 µM (active)
- activation [5]: 15.1% (inactive)
- activation [16]: 1.77% (inactive)
- max response [15]: -2.93% (inactive)

SMILES: Nc1nc(OCc2ccccc2)c2[nH]cnc2n1
- Potency [1]: inactive
- Potency [2]: inactive
- outcome [3]: inactive
- outcome [7]: inactive
- outcome [8]: inactive

SMILES: COc1ccccc1N1CCN(CCN(C(=O)C2CCCCC2)c2ccccn2)CC1
- Potency [1]: inactive
- Potency [2]: inactive
- outcome [3]: inactive
- outcome [7]: inactive
- outcome [8]: inactive

SMILES: O=C(O)c1cccnc1Nc1cccc(C(F)(F)F)c1
- Potency [1]: inactive
- Potency [2]: inactive
- outcome [3]: inactive
- outcome [7]: inactive
- outcome [8]: inactive

SMILES: NC(=NCc1ccccc1)NC(=O)c1nc(Cl)c(N)nc1N
- Potency [1]: inactive
- Potency [2]: inactive
- outcome [3]: inactive
- outcome [7]: inactive
- outcome [8]: inactive

SMILES: CN(C)CCCC1(c2ccc(F)cc2)OCc2cc(C#N)ccc21 (stereo not drawn)
- Potency [1]: inactive
- Potency [2]: inactive
- outcome [3]: inactive
- outcome [7]: inactive
- outcome [8]: inactive

SMILES: C[C@H](Cc1ccc(O)c(O)c1)[C@@H](C)Cc1ccc(O)c(O)c1
- Potency [1]: 0.631 µM (active)
- Potency [2]: 12 µM (active)
- outcome [3]: inactive
- outcome [7]: inactive
- outcome [8]: inactive

SMILES: NNc1nncc2ccccc12
- Potency [2]: inactive
- outcome [3]: inactive
- outcome [7]: inactive
- outcome [8]: inactive

SMILES: O=C1c2c(O)cc(O)cc2OC(c2ccc(O)c(O)c2)C1O (stereo not drawn)
- Potency [1]: 0.708 µM (active)
- Potency [2]: inactive
- outcome [3]: inactive
- outcome [7]: inactive
- outcome [8]: inactive
